From PubChem BioAssay (Tox21)
Records with an inconclusive call do not appear. Activity calls are given as the source filed them. Unless noted, calls follow the shape of the dose curve; as a rule, active = well fitted curve in the direction sought with a large enough effect in the repeat runs; inconclusive = weak or mixed curves; inactive = no such curve, though single readings can be large; an effect the other way counts as inactive or inconclusive.

Legend:
[1] = target: Aryl hydrocarbon receptor (Homo sapiens) (UniProt P35869); assay: qHTS assay to identify small molecule that activate the aryl hydrocarbon receptor (AhR) signaling pathway (AID 743085);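 also: HG2L7.5c1 human HepG2 liver cells with stably integrated DRE-driven firefly reporter; series mostly up to about 70 µM; nearly all actives have a fitted effect of over 15% in size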
Sequence of Aryl hydrocarbon receptor (Homo sapiens) (P35869 whole entry, looked up): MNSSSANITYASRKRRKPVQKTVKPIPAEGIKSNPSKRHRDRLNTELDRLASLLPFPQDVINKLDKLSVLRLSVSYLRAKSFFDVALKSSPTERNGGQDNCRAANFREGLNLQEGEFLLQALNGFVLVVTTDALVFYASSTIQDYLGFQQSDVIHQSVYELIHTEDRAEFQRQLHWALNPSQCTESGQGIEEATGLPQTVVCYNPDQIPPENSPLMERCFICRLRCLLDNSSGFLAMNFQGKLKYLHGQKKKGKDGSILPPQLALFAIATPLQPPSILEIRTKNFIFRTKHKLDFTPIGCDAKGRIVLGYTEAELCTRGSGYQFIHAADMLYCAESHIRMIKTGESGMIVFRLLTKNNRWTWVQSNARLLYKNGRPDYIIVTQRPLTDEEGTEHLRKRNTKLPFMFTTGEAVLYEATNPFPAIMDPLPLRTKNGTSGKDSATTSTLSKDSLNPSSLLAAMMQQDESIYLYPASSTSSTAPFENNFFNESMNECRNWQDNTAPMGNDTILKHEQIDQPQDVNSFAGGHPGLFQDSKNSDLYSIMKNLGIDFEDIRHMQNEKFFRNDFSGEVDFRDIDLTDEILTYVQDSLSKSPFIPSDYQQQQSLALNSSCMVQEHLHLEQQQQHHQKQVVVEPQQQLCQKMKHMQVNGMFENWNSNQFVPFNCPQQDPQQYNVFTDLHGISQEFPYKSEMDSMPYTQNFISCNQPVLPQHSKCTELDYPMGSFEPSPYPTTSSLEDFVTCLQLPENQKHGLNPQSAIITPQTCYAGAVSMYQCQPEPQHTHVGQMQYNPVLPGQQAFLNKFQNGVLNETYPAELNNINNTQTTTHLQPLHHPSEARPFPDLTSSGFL
Procedure, shortened: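 A multiplexed format paired cell viability (CellTiter-Fluor fluorescence) with AhR-dependent luciferase output (ONE-Glo luminescence) in the same wells of HepG2 DRE-luc cells after 24 h compound exposure at 37C.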

[2] = qHTS assay to identify small molecule that activate the aryl hydrocarbon receptor (AhR) signaling pathway - cell viability counter screen (AID 743086);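 also: HepG2 liver cells carrying the AhR DRE luciferase reporter; series mostly up to about 70 µM; nearly all actives have a fitted effect of over 45% in size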
Procedure, shortened: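 HepG2-AhR-luc (HG2L7.5c1) cells, 4000/well, were preincubated 5 h at 37C, exposed to compound in qHTS format for 24 hr at 37C, then given CellTiter-Fluor for 30 min; viability was read as fluorescence in the reporter wells.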

[3] = target: Peroxisome proliferator-activated receptor gamma (Homo sapiens) (UniProt P37231); assay: qHTS assay to identify small molecule agonists of the peroxisome proliferator-activated receptor gamma (PPARg) signaling pathway (AID 743094; active = well fitted activation curve with a large enough effect in the signal ratio in the repeat runs, not every such curve was filed as active; the % refers to the signal ratio)
Sequence of Peroxisome proliferator-activated receptor gamma (Homo sapiens) (P37231 whole entry, looked up): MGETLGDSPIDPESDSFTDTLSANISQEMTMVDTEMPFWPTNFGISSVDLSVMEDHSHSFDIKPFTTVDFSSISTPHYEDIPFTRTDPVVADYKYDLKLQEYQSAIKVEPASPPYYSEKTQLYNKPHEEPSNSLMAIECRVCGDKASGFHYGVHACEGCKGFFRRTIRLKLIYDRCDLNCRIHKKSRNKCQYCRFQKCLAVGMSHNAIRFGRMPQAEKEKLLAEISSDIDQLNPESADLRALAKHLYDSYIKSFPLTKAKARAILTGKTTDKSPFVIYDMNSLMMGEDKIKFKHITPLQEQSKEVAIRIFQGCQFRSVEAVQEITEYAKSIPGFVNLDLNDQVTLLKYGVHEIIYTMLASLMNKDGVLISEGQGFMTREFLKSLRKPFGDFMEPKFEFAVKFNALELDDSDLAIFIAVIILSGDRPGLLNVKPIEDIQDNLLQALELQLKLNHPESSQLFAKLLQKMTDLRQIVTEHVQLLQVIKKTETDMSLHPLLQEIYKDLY
Procedure, shortened: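 Reporter activation was scored by fluorescence of cleaved LiveBLAzer B/G substrate (1 h, room temperature) in PPARg-bla HEK293H cells previously treated 17 h at 37C with DMSO-dissolved compounds.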

[4] = target: Peroxisome proliferator-activated receptor gamma (Homo sapiens) (UniProt P37231); assay: qHTS assay to identify small molecule antagonists of the peroxisome proliferator-activated receptor gamma (PPARg) signaling pathway (AID 743191; calls by dose curve; also: nearly all actives have a fitted effect of over 30% in size; also: potency is read from the fitted curve at half-maximal effect; as to ratio activity, negative = inhibition: series mostly up to about 63 µM)
Procedure, shortened: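 GeneBLAzer PPARg UAS-bla HEK293H cells carrying a UAS-driven beta-lactamase reporter were plated at 3000 cells/well, preincubated 5 h at 37C, then given compound for 17 h at 37C; LiveBLAzer B/G FRET substrate was read after 1 h at room temperature.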

[5] = qHTS assay to identify small molecule antagonists of the peroxisome proliferator-activated receptor gamma (PPARg) signaling pathway - cell viability counter screen (AID 743194); also: nearly all actives have a fitted effect of over 55% in size
Procedure, shortened: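 PPARg-UAS-bla HEK293H cells were plated, rested 5 h at 37 C, then treated with compounds plus rosiglitazone (50 nM final) for 17 h at 37 C; viability was then read by CellTiter-Glo luminescence after 30 min at room temperature.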

[6] = qHTS assay for small molecule agonists of the antioxidant response element (ARE) signaling pathway (AID 743202; active = well fitted activation curve with a large enough effect in the signal ratio in the repeat runs, not every such curve was filed as active; the % refers to the signal ratio)
Procedure, shortened: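 Following a 16 h, 37 C exposure of reporter HepG2 cells (ARE-driven beta-lactamase, 2,000 cells/well) to compounds, FRET substrate was applied for 2 h at room temperature and fluorescence intensity recorded.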

[7] = qHTS assay for small molecule agonists of the antioxidant response element (ARE) signaling pathway - cell viability counter screen (AID 743203; calls by dose curve; also: nearly all actives have a fitted effect of over 55% in size)
Procedure, shortened: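 Viability counter screen: stably transfected ARE-bla HepG2 line, 16 hrs compound exposure at 37C/5% CO2, ATP-based CellTiter-Glo luminescence measured in the reporter wells.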

[8] = qHTS assay for small molecule activators of the heat shock response signaling pathway - cell viability counter screen (AID 743209); also: nearly all actives have a fitted effect of over 50% in size
Procedure, shortened: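 Viability of HSE-bla HeLa cells is measured with CellTiter-Glo in the wells already used for the reporter read. Compound exposure lasts 5 h at 37 C, and luminescence is read after 30 min at room temperature.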

[9] = qHTS assay for small molecule activators of the heat shock response signaling pathway (AID 743210; active = well fitted activation curve with a large enough effect in the signal ratio in the repeat runs, with a control signal flat, not every such curve was filed as active; the % refers to the signal ratio; also: series mostly up to about 63 µM)
Procedure, shortened: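 Heat shock element–beta-lactamase HeLa reporter cells; qHTS with compounds for 5 h at 37 C; detection by FRET substrate fluorescence after 2.5 h at RT.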

[10] = qHTS assay to identify small molecule agonists of the peroxisome proliferator-activated receptor delta (PPARd) signaling pathway - cell viability counter screen (AID 743211); also: nearly all actives have a fitted effect of over 55% in size
Procedure, shortened: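 Tox21 library compounds, delivered in DMSO, were incubated 17 h with PPARd-bla HEK293H cells; cytotoxicity was taken from CellTiter-Glo luminescence read 30 min after reagent addition.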

[11] = target: Peroxisome proliferator-activated receptor delta (Homo sapiens) (UniProt Q03181); assay: qHTS assay to identify small molecule agonists of the peroxisome proliferator-activated receptor delta (PPARd) signaling pathway (AID 743212; calls by dose curve)
Sequence of Peroxisome proliferator-activated receptor delta (Homo sapiens) (Q03181 whole entry, looked up): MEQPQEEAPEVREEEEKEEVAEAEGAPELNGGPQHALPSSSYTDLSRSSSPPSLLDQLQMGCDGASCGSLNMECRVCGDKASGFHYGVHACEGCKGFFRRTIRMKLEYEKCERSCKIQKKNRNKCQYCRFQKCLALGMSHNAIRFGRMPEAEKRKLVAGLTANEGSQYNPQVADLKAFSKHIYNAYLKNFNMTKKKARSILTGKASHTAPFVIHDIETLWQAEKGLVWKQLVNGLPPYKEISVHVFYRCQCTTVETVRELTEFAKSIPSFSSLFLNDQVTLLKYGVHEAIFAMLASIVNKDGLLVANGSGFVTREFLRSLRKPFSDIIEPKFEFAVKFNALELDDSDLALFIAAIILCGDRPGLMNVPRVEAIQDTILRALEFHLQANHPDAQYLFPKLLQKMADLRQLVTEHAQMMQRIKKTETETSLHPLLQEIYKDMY
Procedure, shortened: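 Beta-lactamase reporter read by fluorescence (LiveBLAzer B/G FRET, 2 h, room temperature). Test agents, in DMSO, incubated at 37 C with PPARd-bla HEK293H cells.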

[12] = qHTS assay to identify small molecule antagonists of the peroxisome proliferator-activated receptor delta (PPARd) signaling pathway - cell viability counter screen (AID 743213); also: nearly all actives have a fitted effect of over 50% in size
Procedure, shortened: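 Cytotoxicity counter screen: CellTiter-Glo luminescence read 30 min after addition, in the same wells as the reporter assay. There, PPARd UAS-bla HEK293H cells (3000/well) were treated 17 h at 37 C with compound and 300 nM L165041.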

[13] = target: Peroxisome proliferator-activated receptor delta (Homo sapiens) (UniProt Q03181); assay: qHTS assay to identify small molecule antagonists of the peroxisome proliferator-activated receptor delta (PPARd) signaling pathway (AID 743215; active = well fitted inhibition curve with a large enough effect in the signal ratio in the repeat runs, not every such curve was filed as active; the % refers to the signal ratio;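 also: cells stimulated with agonist L165041 at 300 nM final during compound exposure; series mostly up to about 62 µM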)
Procedure, shortened: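 Plated HEK293H PPARd-bla cells rested 5 h at 37 C and 5% CO2. Compound, then agonist L165041 at 300 nM final, was added; 17 h at 37 C followed. Substrate loading, 2 h room temperature, fluorescence measured.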

[14] = qHTS assay to identify small molecule agonists of the farnesoid-X-receptor (FXR) signaling pathway - cell viability counter screen (AID 743218); also: nearly all actives have a fitted effect of over 45% in size
Procedure, shortened: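 Viability of FXR-bla HEK 293T cells is measured by ATP-based CellTiter-Glo luminescence following 16 h compound treatment at 37 C and a prior 2 h room-temperature beta-lactamase substrate step.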

[15] = qHTS assay to identify small molecule antagonists of the farnesoid-X-receptor (FXR) signaling pathway - cell viability counter screen (AID 743221; active = well fitted cell-killing curve with a large enough effect in the repeat runs, not every such curve was filed as active; also: nearly all actives have a fitted effect of over 50% in size)
Procedure, shortened: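 Cytotoxicity is taken from ATP luminescence (CellTiter-Glo, 30 min, room temperature) in FXR-bla HEK 293T cells previously incubated 16 h at 37 C with compound and chenodeoxycholic acid at 50 uM final.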

[16] = target: Vitamin D3 receptor (Homo sapiens) (UniProt P11473); assay: qHTS assay to identify small molecule agonists of the vitamin D receptor (VDR) signaling pathway (AID 743222; calls by dose curve)
Sequence of Vitamin D3 receptor (Homo sapiens) (P11473 whole entry, looked up): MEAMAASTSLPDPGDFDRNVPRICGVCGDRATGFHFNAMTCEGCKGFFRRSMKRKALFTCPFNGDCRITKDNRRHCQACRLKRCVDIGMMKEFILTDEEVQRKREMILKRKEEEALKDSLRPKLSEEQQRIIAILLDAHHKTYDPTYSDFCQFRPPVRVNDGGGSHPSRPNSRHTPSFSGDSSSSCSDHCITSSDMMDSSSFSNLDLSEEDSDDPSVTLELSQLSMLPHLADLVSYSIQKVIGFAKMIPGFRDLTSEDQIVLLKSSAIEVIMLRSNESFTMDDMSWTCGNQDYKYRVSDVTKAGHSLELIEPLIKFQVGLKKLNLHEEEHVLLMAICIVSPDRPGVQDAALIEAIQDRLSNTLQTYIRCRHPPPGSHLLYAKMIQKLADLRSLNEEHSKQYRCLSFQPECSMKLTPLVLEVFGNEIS
Procedure, shortened: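 Fluorescence from cleaved LiveBLAzer B/G FRET substrate served as readout. VDR-bla cells had been treated 16 h at 37C with test compounds in DMSO, following a 4 h settling period, and substrate was loaded for 2 h at RT.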

[17] = target: Vitamin D3 receptor (Homo sapiens) (UniProt P11473); assay: qHTS assay to identify small molecule antagonists of the vitamin D receptor (VDR) signaling pathway (AID 743223; active = well fitted inhibition curve with a large enough effect in the signal ratio in the repeat runs, not every such curve was filed as active; the % refers to the signal ratio)
Procedure, shortened: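 Quantitative HTS in VDR-bla reporter cells stimulated with 1alpha,25-dihydroxyvitamin D3, 3 nM final. Compound exposure 16 h, 37C, 5% CO2. Read-out: beta-lactamase FRET substrate fluorescence, 2 h RT.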

[18] = qHTS assay to identify small molecule agonists of the vitamin D receptor (VDR) signaling pathway - cell viability counter screen (AID 743224); also: series mostly up to about 63 µM; nearly all actives have a fitted effect of over 50% in size
Procedure, shortened: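 Compounds were pin-transferred onto VDR-bla cells plated 4 h earlier; following 16 h incubation at 37C, cell viability was quantified by CellTiter-Glo luminescence after 30 min at room temperature.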

[19] = target: Bile acid receptor (Homo sapiens) (UniProt Q96RI1); assay: qHTS assay to identify small molecule agonists of the farnesoid-X-receptor (FXR) signaling pathway (AID 743220; active = well fitted activation curve with a large enough effect in the signal ratio in the repeat runs, not every such curve was filed as active; the % refers to the signal ratio)
Sequence of Bile acid receptor (Homo sapiens) (Q96RI1 whole entry, looked up): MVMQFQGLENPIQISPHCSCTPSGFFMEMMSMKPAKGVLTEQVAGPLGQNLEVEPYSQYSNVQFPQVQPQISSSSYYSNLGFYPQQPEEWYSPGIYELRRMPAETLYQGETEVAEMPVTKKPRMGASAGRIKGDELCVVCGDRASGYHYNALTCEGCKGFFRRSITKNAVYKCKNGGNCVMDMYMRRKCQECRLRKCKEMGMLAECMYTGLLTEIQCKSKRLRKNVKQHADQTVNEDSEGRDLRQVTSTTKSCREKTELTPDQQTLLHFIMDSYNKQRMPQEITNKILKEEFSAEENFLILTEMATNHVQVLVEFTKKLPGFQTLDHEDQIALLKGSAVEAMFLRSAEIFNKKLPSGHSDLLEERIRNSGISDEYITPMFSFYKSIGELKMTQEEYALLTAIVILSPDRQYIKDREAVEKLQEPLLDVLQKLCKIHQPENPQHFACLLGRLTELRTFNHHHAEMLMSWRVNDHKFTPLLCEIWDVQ
Procedure, shortened: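 FXR-UAS-bla HEK 293T cells carrying a UAS-driven beta-lactamase reporter were plated for 5 h at 37C/5% CO2, then exposed to DMSO-dissolved Tox21 10K compounds for 16 h at 37C. A LiveBLAzer B/G FRET substrate was loaded for 2 h at room temperature before fluorescence reading.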

[20] = target: Bile acid receptor (Homo sapiens) (UniProt Q96RI1); assay: qHTS assay to identify small molecule antagonists of the farnesoid-X-receptor (FXR) signaling pathway (AID 743217; active = well fitted inhibition curve with a large enough effect in the signal ratio in the repeat runs, not every such curve was filed as active; the % refers to the signal ratio)
Procedure, shortened: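 Screen of the Tox21 10K library in quantitative HTS format using FXR-UAS-bla HEK 293T reporter cells. Agonist chenodeoxycholic acid, 50 uM final, added with compounds; 16 h incubation at 37 °C; beta-lactamase FRET fluorescence measured.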
% is scaled to controls: 0 for no effect and ±100 for the full control effect.

OC/C(Br)=C(\Br)CO
inactive: Potency [1] | Potency [2] | Potency [3] | Potency [4] | Potency [5] | Potency [6] | Potency [7] | Potency [8] | Potency [9] | Potency [10] | Potency [11] | Potency [12] | Potency [13] | Potency [14] | Potency [15] | outcome [16] | outcome [17] | Potency [18]

CCCCCCCCCCCC[N+](C)(C)CCCS(=O)(=O)[O-]
inactive: Potency [1] | Potency [2] | Potency [3] | Potency [4] | Potency [5] | Potency [6] | Potency [7] | Potency [8] | Potency [9] | Potency [11] | Potency [13] | Potency [14] | Potency [15] | outcome [16]

CCCCCC=CCC=CCCCCCCCC(=O)OCC
active: Potency [4] 29.8 µM
inactive: Potency [1] | Potency [2] | Potency [3] | Potency [5] | Potency [7] | Potency [13] | Potency [14] | Potency [19] | Potency [15] | outcome [16] | outcome [17]

C=CC(=O)NCOCC(C)C
inactive: Potency [1] | Potency [2] | Potency [3] | Potency [4] | Potency [5] | Potency [7] | Potency [8] | Potency [9] | Potency [10] | Potency [12] | Potency [20] | Potency [14] | Potency [19] | outcome [16] | Potency [18]

CC1(C)C2=CCCC(C)(C)[C@]23CC[C@H]1C3
inactive: Potency [1] | Potency [2] | Potency [3] | Potency [4] | Potency [5] | Potency [7] | Potency [9] | Potency [11] | Potency [12] | Potency [20] | Potency [19] | Potency [15] | outcome [16] | outcome [17] | Potency [18]

Cc1cc(C(=C2C=CC(=Nc3ccc(S(=O)(=O)O)cc3S(=O)(=O)O)C=C2)c2ccc(Nc3ccc(S(=O)(=O)O)cc3)cc2)ccc1N
inactive: Potency [1] | Potency [2] | Potency [3] | Potency [4] | Potency [5] | Potency [6] | Potency [9] | Potency [10] | Potency [12] | Potency [15] | outcome [16] | Potency [18]

C=CC(=C)CCCC(C)(C)OC(C)=O
inactive: Potency [1] | Potency [2] | Potency [3] | Potency [4] | Potency [5] | Potency [6] | Potency [7] | Potency [8] | Potency [9] | Potency [10] | Potency [11] | Potency [12] | Potency [13] | Potency [14] | Potency [15] | outcome [16]

Cc1ccnc2ccccc12
inactive: Potency [1] | Potency [2] | Potency [3] | Potency [4] | Potency [5] | Potency [6] | Potency [8] | Potency [9] | Potency [10] | Potency [11] | Potency [12] | Potency [13] | Potency [14] | Potency [15] | outcome [16] | outcome [17] | Potency [18]

C=CCCCCCCCCCCCCCCCC
inactive: activation [1] -0.177% [at 8.47 µM] | viability change, negative = cytotoxic [2] -2.48% [at 8.47 µM] | activation [3] -3.71% [at 7.08 µM] | ratio activity, negative = inhibition [4] 1.33% [at 5.95 µM] | activity change, negative = cytotoxicity [5] 1.33% [at 5.95 µM] | viability change, negative = cytotoxic [7] -4.17% [at 8.36 µM] | activity change, negative = cytotoxicity [8] 11.1% [at 5.95 µM] | activation [9] -2.33% [at 5.95 µM] | activity change, negative = cytotoxicity [10] -1.2% [at 5.95 µM] | activation [11] -3.43% [at 5.95 µM] | viability change, negative = cytotoxic [12] 13.3% [at 6.26 µM] | ratio activity, negative = inhibition [13] -0.434% [at 6.26 µM] | activity change, negative = inhibition [20] -5.71% [at 5.95 µM] | viability change, negative = cytotoxic [14] 4.85% [at 5.95 µM] | activation [19] -1.74% [at 5.95 µM] | activity change, negative = cytotoxicity [15] -0.119% [at 5.95 µM] | activation [16] -0.178% [at 6.01 µM] | activity change, negative = inhibition [17] 7.35% [at 6.95 µM] | activity change, negative = cytotoxicity [18] 7.44% [at 5.95 µM]
